# Test results taken from PubChem BioAssay (NCATS).
# Records with an inconclusive call do not appear. Unmarked numbers belong to inactive results. Activity calls are given as the source filed them. The call rests on the fitted dose curve; in most records, active means well fitted curve in the direction sought with a large enough effect; inconclusive means small, poorly fitted or top-dose-only effect, or another doubt; inactive means no such curve, though single readings can be large or run the other way.
# Test: qHTS Assay for Identifying Gametocytocidal Compounds (AID 743244);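 on max response: actives lower the fluorescent signal which means gametocytes are killed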
# Details: P. falciparum 3D7 stage III-V gametocytes, alamarBlue, 72 h; max response: active compounds read low
# Procedure, shortened: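 Compounds are pinned into medium, gametocytes (stage III–V, 3D7, 20,000 cells/well) added, and plates held 72 h at 37 °C in 5% CO2. AlamarBlue follows for 24 h before fluorescence reading.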
# On the % scale 0 is the no-effect control and ±100 the full control effect; potency means the concentration at half of the fitted maximal effect.
Structure (SMILES),max response,Potency
O=C(C=Cc1c(C(=O)O)[nH]c2cc(Cl)cc(Cl)c12)Nc1ccccc1,20.3%,
COc1cc(C(=O)NS(=O)(=O)c2ccccc2C)ccc1Cc1cn(C)c2ccc(NC(=O)OC3CCCC3)cc12,2.7%,
CC[C@@H]1C(=O)N(C)c2cnc(Nc3ccc(C(=O)NC4CCC(N5CCN(CC6CC6)CC5)CC4)cc3OC)nc2N1C(C)C (some centres undefined),,7.43 µM (active)
C[C@@H](Oc1cc(-n2cnc3ccc(CN4CCN(C)CC4)cc32)sc1C(N)=O)c1ccccc1C(F)(F)F,,18.7 µM (active)
Cc1cnc(Nc2ccc(F)cc2Cl)nc1-c1c[nH]c(C(=O)N[C@H](CO)c2cccc(Cl)c2)c1,-28.2%,
O=c1c2ccccc2nc2n1CCc1c-2[nH]c2ccccc12,16.8%,
CNC(=O)c1cc(Oc2ccc(NC(=O)Nc3cc(C(C)(C)C)nn3-c3ccc4ncccc4c3)c(F)c2)ccn1,-28.6%,
CC(=O)SC[C@@H](C)C(=O)N1CCC[C@H]1C(=O)N[C@@H](Cc1ccccc1)C(=O)O,7.13%,
CC=C1NC(=O)[C@H]2CSSCCC=C[C@H](CC(=O)N[C@H](C(C)C)C(=O)N2)OC(=O)[C@H](C(C)C)NC1=O,,0.59 µM (active)
Nc1nc(-c2nn(Cc3ccccc3F)c3ncccc23)nc(N)c1N1CCOCC1,-6.3%,
O=C(O)c1ccc2c(c1)nc(Nc1cccc(Cl)c1)c1ccncc12,35.3%,
COc1cc(C(C)C)c2c(c1)S(=O)(=O)N(COc1cc(=O)n3cccc(OCCN4CCCCC4)c3n1)C2=O,-3.11%,
CC(NCc1ccc2c(c1)nc(NC(=O)c1ccc(-c3cn[nH]c3)s1)n2CC(C)(C)O)C(C)(C)C (centres undefined),,9.35 µM (active)
CC1(C)OC2=C(C(=O)c3ccccc3C2=O)[C@H](NCc2ccccc2)[C@H]1O,,0.743 µM (active)
CC(C)(O)CCc1ccc(OCc2cc(-c3cccc(OC(F)F)c3)c3ncccc3c2)cc1,9.3%,
Clc1ccc2ncc(-c3cccc(NC4CNC4)n3)n2c1,-0.805%,
CN(C)CC=CC(=O)Nc1cc2c(Nc3ccc(F)c(Cl)c3)ncnc2cc1O[C@H]1CCOC1,,0.935 µM (active)
C#Cc1cccc(Nc2ncnc3cc(OC)c(OCCCCCCC(=O)NO)cc23)c1,,1.71 µM (active)
CN(c1ncccc1CNc1nc(Nc2ccc3c(c2)CC(=O)N3)ncc1C(F)(F)F)S(C)(=O)=O,3.79%,
CC(=O)Nc1sc2c(c1-c1nc3ccccc3s1)CNC2,20.9%,
CN1CCC(CNc2ccc3ncc(-c4cccc(OC(F)(F)F)c4)n3n2)CC1,,9.35 µM (active)
Nc1ccccc1NC(=O)c1ccc(CNc2nccc(-c3cccnc3)n2)cc1,,11.8 µM (active)
C[C@]1(CO)CN(c2cc(C(=O)Nc3ccc4c(c3)-c3c(c(C(N)=O)nn3-c3ccc(F)cc3)CC4)c(Cl)cn2)C[C@@]1(C)CO,-20.6%,
COc1cc2c(Oc3ccc4[nH]c(C)cc4c3F)ncnc2cc1OCCCN1CCCC1,,18.7 µM (active)
COc1ccc(CC2c3cc(OC)c(OC)cc3CC[N+]2(C)CCC(=O)OCCCCCOC(=O)CC[N+]2(C)CCc3cc(OC)c(OC)cc3C2Cc2ccc(OC)c(OC)c2)cc1OC (centres undefined),8.81%,
CCN1CCN(Cc2ccc(-c3cc4c(N[C@H](C)c5ccccc5)ncnc4[nH]3)cc2)CC1,,23.5 µM (active)
CC(C)CC(=O)Nc1n[nH]c2c1CN(C(=O)C1CCN(C)CC1)C2(C)C,,18.7 µM (active)
Nc1cc(C(F)(F)F)c(-c2cc(N3CCOCC3)nc(N3CCOCC3)n2)cn1,-15.2%,
CC1=C(CO)C(=O)O[C@@H]([C@@H](C)[C@H]2CC[C@H]3[C@@H]4C[C@H]5O[C@]56[C@@H](O)C=CC(=O)[C@]6(C)[C@@H]4CC[C@]23C)C1,,0.372 µM (active)
